High-throughput results from PubChem.
Fam108B inh: counter-screen for RBBP9 inhibitors: inhibitors of mouse Fam108B. hit rate 0.33% among 300,000. AID 1947. recombinant Fam108B, FP-Rh probe fluorescence polarization. inhibition, % at 9.51 µM;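 active = inhibition above the screen mean inhibition plus 3 SD, computed separately per campaign, cut at about 18% in these data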;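 note: inhibitors lower polarization as less probe binds the enzyme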
GSTO1 inh: blocks human GSTO1 in RBBP9 counter-screen; recombinant GSTO1, activity-based probe fluorescence polarization; inhibition, % at 5.96 µM; hit rate 1.1% among 300,000; AID 1974;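 active = inhibition above the campaign mean inhibition plus 3 SD, cut at about 35% in these data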;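 note: 0% = GSTO1-1 with DMSO and 100% = wells lacking GSTO1-1 enzyme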
LYPLA1 counter: LYPLA1 (human) inhibition in PME1 counter-screen; recombinant LYPLA1, FP-Rh probe fluorescence polarization; inhibition, % at 5.9 µM; hit rate 0.16% among 320,000; AID 2174;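 active = inhibition above the mean of all tested compounds plus 3 SD, set per campaign, cut at about 14% in these data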;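 note: inhibitors block serine hydrolase probe labeling of LYPLA1 so polarization falls; 0% = enzyme with DMSO and 100% = wells lacking LYPLA1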
PME-1 inh: PME-1 (human) inhibition | recombinant PME-1, FP-Rh probe fluorescence polarization | inhibition, % at 5.9 µM | hit rate 0.53% among 320,000 | AID 2130;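 active = inhibition above the campaign mean of all compounds plus 3 SD, cut at about 26% in these data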;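 note: competitive labeling of PME-1 active site by serine hydrolase directed probe; 0% = PME-1 with DMSO and 100% = wells lacking PME-1 enzyme; inhibitors block probe labeling so polarization falls and inhibition rises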
Target sequence (Q9Y570 whole entry, looked up): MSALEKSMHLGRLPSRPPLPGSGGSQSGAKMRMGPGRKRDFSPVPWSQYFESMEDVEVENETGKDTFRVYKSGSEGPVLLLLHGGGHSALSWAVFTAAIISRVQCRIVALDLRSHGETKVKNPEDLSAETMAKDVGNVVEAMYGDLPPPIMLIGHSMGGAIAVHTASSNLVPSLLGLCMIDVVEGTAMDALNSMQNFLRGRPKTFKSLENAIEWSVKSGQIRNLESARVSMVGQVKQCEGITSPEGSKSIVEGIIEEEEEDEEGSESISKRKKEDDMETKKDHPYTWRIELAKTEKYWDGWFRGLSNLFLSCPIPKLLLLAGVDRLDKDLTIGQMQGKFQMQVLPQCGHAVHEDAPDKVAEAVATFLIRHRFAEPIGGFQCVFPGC
PAD4 FP inh: inhibitors of human PAD4. recombinant PAD4, RCA probe fluorescence polarization. inhibition, % at 6.36 µM. hit rate 0.41% among 330,000;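 active = percent inhibition above a cutoff equal to the mean of all tested compounds plus 3 SD, cut at about 15% in these data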;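 note: 0% = PAD4 with RCA probe and DMSO and 100% = probe without PAD4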
LYPLA2 inh: blocks human lysophospholipase 2, a PME1 counter-screen | O95372 | recombinant LYPLA2, FP-Rh probe fluorescence polarization | inhibition, % at 5.9 µM | hit rate 0.38% among 320,000 | AID 2177;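 active = inhibition above the screen-wide mean plus 3 SD, limit set per campaign, cut at about 26% in these data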;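 note: 0% = LYPLA2 with DMSO and 100% = wells lacking LYPLA2 enzyme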
Target sequence (O95372 whole entry, looked up): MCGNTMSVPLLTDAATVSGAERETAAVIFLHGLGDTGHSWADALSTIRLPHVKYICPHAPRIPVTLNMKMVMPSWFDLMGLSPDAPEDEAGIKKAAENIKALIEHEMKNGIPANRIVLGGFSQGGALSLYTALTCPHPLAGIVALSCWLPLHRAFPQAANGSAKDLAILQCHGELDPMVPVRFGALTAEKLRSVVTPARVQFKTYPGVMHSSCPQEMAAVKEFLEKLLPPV
LYPLA2 conf: LYPLA2 (human) inhibition, confirmation counter-screen; AID 2232; hit rate 72% among 1,100; inhibition, % at 5.9 µM; shares compounds with LYPLA2 inh; recombinant LYPLA2, FP-Rh probe fluorescence polarization;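 active = mean inhibition across replicates above the hit cutoff set in the primary screen, cut at about 26% in these data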;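 note: blocked labeling of the enzyme by serine hydrolase FP-Rh probe lowers polarization; 0% = enzyme with DMSO and 100% = wells lacking LYPLA2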
LYPLA2 gel ABPP: inhibitors of human LYPLA2; AID 652029; hit rate 30% among 150; rhLYPLA2 in mouse brain proteome, gel ABPP FP-Rh; shares compounds with LYPLA2 inh; inhibition, % at 20 µM;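 active = inhibition of LYPLA2 enzyme probe labeling above about 50%, limit read from the data; inactive = inhibition below that limit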;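 note: loss of FP-Rh probe labeling of the LYPLA2 gel band measured as band density; 0% = DMSO only control band and 100% = blank gel background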
Starred values were filed as active, the others as inactive; x = not tested or not shown. Compounds with a hit are over-represented: about 1.8% of the library has one in this group of screens.

SMILES	Fam108B inh	GSTO1 inh	LYPLA1 counter	PME-1 inh	PAD4 FP inh	LYPLA2 inh	LYPLA2 conf	others
Cn1c(NCCc2ccccc2)cc(=O)n(C)c1=O	8	-2	-2	3	0	2	x
O=C(CCc1nc2ccccc2c(=O)[nH]1)Nc1cccc(S(=O)(=O)N2CCCCC2)c1	-4	3	2	23	-3	3	x
CCOC(=O)C(/C=N/c1cc(C)nn1-c1ccccc1)=C(\C)O	-2	0	-1	-2	1	-2	x
O=C(c1ccc(Cn2c(=O)[nH]c3ccccc3c2=O)cc1)N1CCN(c2ccc(F)cc2)CC1	0	-4	12	-4	0	42*	35*
CCN1CCN(C(=O)c2ccc3c(c2)S(=O)(=O)c2ccccc2C3=O)CC1	5	-11	6	2	1	40*	44*
O=C1c2ccc(Oc3ccc([N+](=O)[O-])cc3)cc2C(=O)N1CCCO	1	-3	4	-2	-5	46*	50*
CC1(OC(=O)C2CCCC2)C(=O)C=C2C=C3CCCN3C=C2C1=O (centres undefined)	4	21	-1	7	-2	1	x
CC(=O)N1c2ccc(S(=O)(=O)NCC3CCC(C(=O)NCc4ccc(C)cc4)CC3)cc2CC1C (centres undefined)	7	3	-2	1	-7	28*	28*
O=C(CCCC(=O)OCC(Cl)=C(Cl)Cl)Nc1ccc(F)cc1	7	7	0	-1	0	3	x
CC(=O)c1ccc(N2CCN(c3ccnc4cc(Cl)ccc34)CC2)cc1	0	-1	5	-2	-1	36*	27*
CCC(=O)c1ccc(N2CCN(C(=O)c3ccc(Br)cc3)CC2)c(F)c1	-2	-7	3	2	-6	30*	48*
COC(=O)c1ccc(NC(=O)c2ccc3c(c2)C(=O)N(Cc2cccnc2)C3=O)cc1	-2	-7	5	-3	-3	50*	51*
CS(=O)(=O)Nc1cccc(C2=NN(S(C)(=O)=O)C(c3ccc4c(c3)OCO4)C2)c1 (centres undefined)	2	0	-3	15	-1	5	x
CC1=NN(c2ccccc2)C(=O)/C1=C/C=C/c1ccccc1	7	16	-2	16	2	2	x
O=C(N/N=C/c1ccc([N+](=O)[O-])o1)c1cn(-c2ccccc2)nc1-c1ccc(Cl)cc1	-3	-2	-8	-1	-1	-3	x
Nc1ccc(Oc2ccc([N+](=O)[O-])cc2[N+](=O)[O-])cc1	1	11	2	4	1	54*	57*	LYPLA2 gel ABPP=1
COc1ccc(C(=O)Nc2ccc3c(c2)C(=O)c2ccccc2C3=O)cc1OC	1	4	-3	-2	0	-1	x
O=C(CSc1ccccc1)N1CCCC(N2CCN(c3cccc(Cl)c3)CC2)C1 (centres undefined)	-3	-9	9	6	-1	69*	64*	LYPLA2 gel ABPP=48
O=C1Nc2ccc([N+](=O)[O-])cc2OC1CCN1CCN(Cc2ccc3c(c2)OCO3)CC1 (centres undefined)	1	-3	1	9	-2	72*	79*	LYPLA2 gel ABPP=61*
O=C1CCCN1CCC1CCN(C2CC(=O)N(c3ccc(Cl)cc3)C2=O)CC1 (centres undefined)	2	-2	5	2	-6	33*	35*
CCCCCCCCOC(=O)CCc1c(C)[nH]c(=S)[nH]c1=O	-1	12	3	0	-2	39*	30*
COc1cc(C(=O)N2CCN(C(=O)c3cc(-c4ccc(Br)cc4)n[nH]3)CC2)cc(OC)c1OC	-4	-1	-3	7	5	28*	32*
CC(=O)N(c1ccc2oc(=O)sc2c1)S(=O)(=O)c1ccc(C(=O)O)cc1	2	24	-2	4	12	-4	x
CC1=CC(C)(C)N(C(=O)CCl)c2cc(C)ccc21	-1	20	4	6	3	4	x
Cc1cc(C(=O)CSc2ncccn2)c(C)n1-c1cccc(F)c1	-1	1	4	-1	-3	2	x
SMILES	Fam108B inh	GSTO1 inh	LYPLA1 counter	PME-1 inh	PAD4 FP inh	LYPLA2 inh	LYPLA2 conf	others
O=C(Nc1ccc([N+](=O)[O-])cc1)Nc1cnccn1	0	-1	-6	5	-3	0	x
COc1ccccc1NC(=O)Cn1nc(Cc2cccnc2)c2ccccc2c1=O	-5	3	-1	8	3	5	x
C#CCOCCOCCOCCNc1nc(N2CCN(C(=O)CCCCCCCCCCNC(=O)[C@H]([C@@H](C)CC)n3cc(CCCCCN)nn3)CC2)nc(N2CCN(C(=O)CCCCCCCCCCNC(=O)[C@@H]([C@H](C)O)n3cc(C)nn3)CC2)n1	-2	12	0	-7	-5	29*	29*
CSCCC(NC(=O)c1ccc(Cl)c([N+](=O)[O-])c1)C(=O)N1CCN(C/C=C/c2ccccc2)CC1 (centres undefined)	-4	15	1	3	-2	34*	38*
O=C(COC(=O)C12CC3CC(CC(O)(C3)C1)C2)Nc1ccc(Cl)c(S(=O)(=O)N2CCOCC2)c1	x	x	x	x	1	x	x
O=C1CCC/C(=N/NC(=O)c2ccc(CN3c4cccc5cccc(c45)S3(=O)=O)cc2)C1	7	-1	-4	0	-1	57*	67*
Cc1ccc(Nc2c([N+](=O)[O-])cc(C(=O)N3CC(=O)Nc4ccccc43)cc2[N+](=O)[O-])c(C)c1	7	23	0	14	3	27*	28*
CCOC(=O)c1ccc(NC(=O)c2ccc3c(c2)C(=O)N(Cc2cccnc2)C3=O)cc1	3	13	3	-12	-1	41*	47*
O=[N+]([O-])c1c(Nc2cccc(O)c2)cc(Cl)c2nonc12	2	5	0	13	3	47*	51*
CC(C)(C)N(Cc1ccccc1)C(=O)CN1C(=O)c2ccccc2S1(=O)=O	x	x	x	x	-2	x	x
Oc1ccccc1OCc1nc2ccccc2s1	-4	4	-1	2	1	5	x
CS(=O)(=O)N1CCN(C(=O)c2cc(-c3ccncc3)nc3ccc(Cl)cc23)CC1	4	-2	-8	5	-1	-2	x
CC(=O)NC1(C(Cl)(Cl)Cl)Oc2ccccc2O1	4	2	2	3	-6	5	x
O=C(Nc1ccc2oc(-c3ccccc3)nc2c1)c1ccc2c(c1)OCCO2	-27	-14	-10	-35	-8	-17	x
Fc1ccccc1-c1nc(-c2ccc(-c3nn[nH]n3)cc2)no1	x	x	x	x	-1	x	x
